Wnt act – activates Wnt/beta-catenin signaling in a reporter cell assay; activator, plate reader; activation, % at 9.35 µM; 300,000 tested, 1.2% active; in the data active = activation above about 30%, passing the limit was not always enough; inconclusive = no clear call, values can overlap the other calls;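 also: 0% = neutral control wells and 100% = positive control wells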
PvdQ inh – blocks Pseudomonas aeruginosa PvdQ acylase activity; purified PvdQ acylase, fluorescence plate reader; inhibition, % at 10 µM; 340,000 tested, 0.063% active; AID 488965; in the data active = inhibition above about 30%, passing the limit was not always enough; inconclusive = no clear call, values can overlap the other calls;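 also: 0% = vehicle neutral wells and 100% = reference inhibitor wells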
MITF act – MITF TRPM1 promoter activation in melanoma cells; activation, % at 12.5 µM; SK-MEL-5 TRPM1-promoter luciferase, 24 h; % of positive control, neutral wells = 0; 300,000 tested, 0.75% active;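 active = mean activation of at least 80% with every replicate also reaching 80%; inconclusive = mean reaches 80% but some replicate falls short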;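 also: 0% = neutral control wells and 100% = parthenolide positive control wells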
Vif imaging – blocks HIV Vif function; HEK293T cells, Vif self-association by quenched fluorescence, imaging, 24 h; inhibition, % at 7.49 µM; 340,000 tested, 0.35% active; in the data active = inhibition above about 50%, passing the limit was not always enough; inconclusive = no clear call, values can overlap the other calls; inactive = below about 31%
esBAF inh – inhibitors of esBAF chromatin remodeling in mouse ES cells; reporter increase, % at 12.5 µM; 350,000 tested, 2% active; AID 602393; Bmi1-luciferase knock-in reporter, 24 h; 100% = twice the neutral-well signal; in the data active = activation above about 40%; inconclusive = no clear call, values can overlap the other calls;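 also: 0% = median of the plate's neutral control wells and 100% = double that signal; a rise in the Bmi1 reporter signal indicates esBAF inhibition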
N-glyco inh – N-linked glycosylation inhibition; D54 ERlucT glycosylation luciferase reporter, 24 h; percent of 100 nM tunicamycin response; AID 588692; reporter increase, % at 12.5 µM; 360,000 tested, 0.23% active;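 active = mean luciferase reporter signal, scaled so untreated is 0 and the glycosylation-blocking control 100, at or above a set limit in every replicate; inconclusive = mean reaches the limit but not every replicate does; inactive = mean below the limit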;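 also: luciferase carries N-glycosylation sites so blocking glycosylation raises the light; 0% = median of neutral control wells and 100% = median of 100 nM tunicamycin wells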
Numbers without * were called inactive; ? = inconclusive; . = no result shown; ! = a repeat was not active. This is a sample that favours compounds with a hit; in the whole collection about 2.9% have one here.

SMILES	Wnt act	PvdQ inh	MITF act	Vif imaging	esBAF inh	N-glyco inh
Cc1ccc(S(=O)(=O)Nc2ccc3c(c2)CC(=O)N([C@H](C)CO)C[C@@H](C)[C@@H](CN(C)S(=O)(=O)c2cn(C)cn2)O3)cc1	.	.	.	.	-5.0	.
CCCN(CC1CCCO1)C(=O)c1cc(COc2cccc(OC)c2)on1 (stereo not drawn)	-3.2	-5.2	21.4	.	.	.
Cc1ccc2nc3ccc(N4CCN(C)CC4)nn3c(=O)c2c1	.	-3.0	33.4	13.4	49.2*	1.0
c1ccc(CSc2ncnc3c2ncn3C2CCCCO2)cc1 (stereo not drawn)	-4.2	-12.3	100.4*	-13.2	83.8*	-6.0
CC(C)NC(=O)Nc1ccc2c(c1)C(=O)N([C@H](C)CO)C[C@@H](C)[C@H](CN(C)CC1CCCCC1)OCCCC[C@H](C)O2	.	.	.	.	-3.3	.
COc1ccccc1OCC(=O)Nc1ccc2c(c1)OCCO2	3.8	-13.2	?	1.0	44.5*	2.7
C[C@H]1CN([C@@H](C)CO)C(=O)c2cccc(NC(=O)Nc3ccc(C(F)(F)F)cc3)c2O[C@@H]1CN(C)C(=O)Nc1ccc2c(c1)OCO2	.	.	.	.	6.0	.
COc1ccc(C2(CNC(=O)c3cc(OC)c(OC)c(OC)c3)CCCC2)cc1OC	-1.8	1.0	.	24.0	-11.1	34.6*
O=C(Nc1ccc2ccccc2c1)c1ccc(Cl)cc1Cl	38.7*	-7.9	70.3	-3.7	-17.0	-13.8
O=C(Nc1ccc2c(c1)OCCO2)c1cccc(S(=O)(=O)N2CCCCC2)c1	.	-13.5	6.5	-8.5	6.0	-3.4
O=C(Nc1cccc2nsnc12)c1cccs1	8.8	-0.6	61.7	-5.1	46.8*!	3.4
COCC(=O)N/N=C\c1ccccc1OC/C=C/c1ccccc1	23.0	-6.5	37.3	-8.2	30.4	4.5
CCOC(=O)c1cc(NC(=O)C2C3C=CC(O3)C2C(=O)O)cc(C(=O)OCC)c1 (stereo not drawn)	0.0	3.3	-6.4	-6.2	3.3	-1.4
COc1cc2oc3cc(C#Cc4ccc(N)cc4)ccc3c(=O)c2cc1OC	-8.8	-12.5	-1.1	-0.1	-1.7	-3.5
CCCCc1nc2cc(C(=O)N3CCCCC3C(=O)OC)ccc2o1 (stereo not drawn)	14.4	-17.5	63.1	-2.9	64.4*	-1.3
Cc1cc(C)cc(NC(=O)C2C3C=CC(O3)C2C(=O)O)c1 (stereo not drawn)	-1.2	-6.4	.	51.4*	0.1	1.5
C[C@@H]1CN([C@@H](C)CO)C(=O)Cc2cc(NS(=O)(=O)c3cccs3)ccc2O[C@H]1CN(C)C(=O)Nc1ccc(F)cc1	.	.	.	.	-4.6	.
COc1ccc(-c2cc(=O)c3c(O)c(OC)c(O)cc3o2)cc1	28.1	16.8	.	-4.6	-45.4	-14.6
CN(C)C(=O)C[C@H]1CC[C@H]2[C@@H](COc3ccc(NS(=O)(=O)c4cccc(F)c4)cc3C(=O)N2C)O1	.	.	.	.	-1.4	.
CCOC(=O)C(NC(=O)c1ccc(F)cc1)(Nc1sc2c(c1C(N)=O)CCC2)C(F)(F)F (stereo not drawn)	107.6*	-6.6	-9.8	-0.3	.	5.4
Cc1nn2c(-c3ccccc3)ccnc2c1-c1ccccc1	40.4*	-13.9	?	-17.3	.	-2.1
CCOC(=O)C1(Cc2cccc(OC)c2)CCCN(C(=O)CNC(C)=O)C1 (stereo not drawn)	10.2	-8.4	64.2	-0.7	64.6*	0.3
O=C(NCCN1CCNCC1)c1ccccc1O	5.5	.	.	61.7*	-9.4	-1.2
c1cc(CNc2ccc3c(c2)OCO3)ccn1	0.0	-0.4	10.6	3.2	9.3	3.9
COc1ccc2[nH]c3c4c(ccc3c2c1)C(=O)C=CC4=O	-13.7	-11.4	-77.3	51.5*	-25.8	15.9
SMILES	Wnt act	PvdQ inh	MITF act	Vif imaging	esBAF inh	N-glyco inh
Cc1cc2ncn(C(=O)N3CCCCCC3)c2cc1C	5.2	-14.8	30.9	14.8	49.3*	-1.2
CCCCOc1ccc(/C(O)=C2/C(=O)C(=O)N(Cc3cccnc3)C2c2ccncc2)c(C)c1 (stereo not drawn)	8.6	-4.2	-3.6	-1.7	.	-1.2
O=C(Nc1ccccc1)Nc1cccc2nsnc12	39.9*	-5.0	34.6	-6.0	.	-7.9
CCNC(=O)Nc1ccc2c(c1)C(=O)N(C)[C@H]1CC[C@H](CC(=O)N[C@H](C)c3ccccc3)O[C@H]1CO2	.	.	.	.	0.5	.
O=C(/C=C/c1ccc(Cl)cc1)NCCc1ccccc1	11.8	-7.7	44.4	-3.3	37.2	1.5
Cc1ccccc1S(=O)(=O)N1C[C@@H](O)COC[C@H]2O[C@H](CC(=O)N3CCN(C)CC3)CC[C@@H]21	.	.	.	.	-1.5	.
O=C(OCc1ccccc1F)c1ccc2c(c1)-c1ccccc1C2=O	-1.3	10.6	?	-2.1	44.2*	3.0
CSc1ccccc1NC(=O)COc1ccc2c(c1)OCO2	4.5	8.7	61.3	21.8	39.2	0.9
COCc1cn(CC[C@@H]2CC[C@H](NC(=O)c3ccncc3)[C@@H](CO)O2)nn1	.	.	.	.	-4.7	.
Cc1csc(NC(=S)NC(=O)c2ccccc2)n1	23.8	-4.6	108.9*	-11.3	?	-1.4
Nc1nc2ccccc2n1C(=O)c1ccco1	36.9*	-11.4	28.3	6.7	.	-4.3
Cn1cnc(S(=O)(=O)N2CC[C@@H]3[C@H](CO)Nc4ccc(C#Cc5ccccc5F)cc4[C@@H]32)c1	.	.	.	.	2.5	.
c1ccc(OCc2nc(-c3ccncc3)no2)cc1	3.4	-3.8	44.4	5.1	?	1.7
O=C(NCC1CC1)[C@@H]1[C@@H](CO)[C@@H]2Cn3c(ccc(-c4ccccc4F)c3=O)[C@H]1N2Cc1cncnc1	.	.	.	.	1.0	.
CNC[C@H]1Oc2c(NC(=O)c3cnccn3)cccc2C(=O)N([C@@H](C)CO)C[C@H]1C	.	.	.	.	3.7	.
Oc1ccc(NC(=S)N=Nc2c(O)[nH]c3ccccc23)cc1	?	-1.7	34.2	14.9	65.5*	-1.0
CCN(CC)c1ccc2cc(-c3nnc(-c4ccncc4)o3)c(=O)oc2c1	.	0.6	72.4	.	44.5*	-3.4
Cc1ccc(OCc2cc(C(=O)N3CCC(c4ccccc4Cl)C3)no2)cc1C (stereo not drawn)	29.1	4.2	50.5	-5.4	57.1*	-1.3
C[C@H](CO)N1C[C@H](C)[C@@H](CN(C)CC2CCCCC2)Oc2ccc(NC(=O)CCC(F)(F)F)cc2CC1=O	.	.	.	.	-5.0	.
CC(=O)Nc1ccc(NC(=O)c2ccco2)cc1	.	0.6	30.0	-2.1	12.0	0.6
O=C1C2C3CCC(C3)C2C(=O)N1c1ccc(OS(=O)(=O)c2ccccc2)cc1 (stereo not drawn)	34.3*	2.0	60.6	-7.7	.	-6.9
CNC(=O)c1ccc(-c2cc(C(F)(F)F)nn2C)s1	35.0*	.	.	1.1	.	2.1
C[C@H]1CN([C@@H](C)CO)C(=O)Cc2cc(NS(=O)(=O)c3ccc(F)cc3)ccc2O[C@H]1CN(C)S(=O)(=O)c1cn(C)cn1	.	.	.	.	-1.1	.
COC(=O)C(=Cc1ccc(OCc2ccc([N+](=O)[O-])cc2)c(OC)c1)C(=O)OC	.	-11.3	-30.9	-6.0	73.8*	4.4
CC(C)Sc1nnc(Nc2ccccc2)s1	-2.7	-6.8	77.3	7.1	43.0*	-3.1
c1ccc2c(c1)oc1c(NCCCn3ccnc3)ncnc12	.	-10.6	-15.6	.	.	2.3
O=C(C1=C(O)C(=O)N(c2nc3ccc(Cl)cc3s2)C1c1ccco1)c1ccco1 (stereo not drawn)	32.6*	2.3	-13.9	-0.3	?	-0.1
Cc1cccc(NC(=O)Nc2ccccc2)n1	13.2	-3.8	11.8	2.2	21.8	4.7
Cc1nnc(NC(=O)COc2ccccc2)s1	-1.1	-8.0	10.4	4.1	3.2	0.1
COc1ccccc1-c1cccc2nccn12	-0.3	.	.	66.8*	-2.4	0.6
